In the library only some 3.2% were active in any assay of this set; here they are far more common.
HDAC3 inhib = blocks human histone deacetylase 3. O15379. recombinant HDAC3, fluorogenic peptide/trypsin coupled, fluorescence. inhibition, % at 8.3 µM. actives 0.15% (n = 320,000). AID 2718; in the data active = inhibition above about 26%, passing the limit was not always enough; inconclusive = no clear call, values can overlap the other calls
ANO1 block = inhibitors of mouse TMEM16A calcium-activated chloride channel. normalized B-score (activity score, 25-100; higher = stronger inhibition) at 10 µM. HEK293 TMEM16A/YFP iodide influx fluorescence, ionomycin. actives 1.2% (n = 310,000). Q8BHY3;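 active = ratio plate-corrected score three or more library SD toward inhibition, starting fluorescence score within five deviations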;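 note: score derived from kinetic fluorescence span divided by baseline fluorescence per well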
CHT allo act = human CHT allosteric activation; CHT-expressing cells, membrane potential dye, choline EC20; active compounds read high; LV-AA mutant CHT in HEK293 cells; B-score at 10 µM; actives 0.49% (n = 310,000); AID 488977;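 active = initial fluorescence not abnormally high and integrated response B-score, plate-corrected, over 3 SD above library mean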
Target sequence (Q9GZV3 whole entry, looked up): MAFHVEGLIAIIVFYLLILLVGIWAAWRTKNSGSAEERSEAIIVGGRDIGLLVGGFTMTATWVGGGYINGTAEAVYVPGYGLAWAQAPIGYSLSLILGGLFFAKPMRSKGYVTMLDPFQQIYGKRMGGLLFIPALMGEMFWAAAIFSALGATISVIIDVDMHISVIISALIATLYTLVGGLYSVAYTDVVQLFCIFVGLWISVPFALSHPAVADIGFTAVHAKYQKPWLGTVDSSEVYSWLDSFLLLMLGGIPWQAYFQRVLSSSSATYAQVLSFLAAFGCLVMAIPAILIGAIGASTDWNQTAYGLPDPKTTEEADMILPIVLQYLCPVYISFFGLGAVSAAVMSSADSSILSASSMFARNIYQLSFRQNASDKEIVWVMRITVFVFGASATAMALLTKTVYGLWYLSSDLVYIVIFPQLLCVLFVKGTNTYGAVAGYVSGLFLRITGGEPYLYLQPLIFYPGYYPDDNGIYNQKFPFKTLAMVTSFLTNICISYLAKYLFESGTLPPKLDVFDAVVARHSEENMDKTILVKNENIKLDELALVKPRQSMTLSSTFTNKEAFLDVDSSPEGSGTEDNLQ
TMEM16A act = mouse TMEM16A channel activation, primary screen | Q8BHY3 | HEK293 TMEM16A/YFP-H148Q/I152L, iodide quench fluorescence; active compounds read low | B-score at 10 µM | actives 0.3% (n = 340,000);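 active = fluorescence-ratio B-score plate-corrected deviation score at least 3 library SD below zero, with starting fluorescence score within 5 deviations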;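 note: channel opened by trigger with iodide after compound preincubation; score built on the fluorescence ratio of max minus min over baseline; more negative score means more quench and so TMEM16A activation or potentiation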
PHOSPHO1 inh = blocks human PHOSPHO1 phosphatase activity. AID 1565. inhibition, % at 13.3 µM. Q8TCT1. recombinant PHOSPHO1, absorbance phosphatase assay. actives 1.1% (n = 290,000); in the data active = inhibition above about 60%
CHT inh = inhibitors of human choline transporter CHT; Q9GZV3; CHT-expressing cells, membrane potential dye, choline response; active compounds read low; B-score at 10 µM; actives 0.86% (n = 310,000);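 active = B-score over 3 SD under the library average, and starting fluorescence ratio not unusually high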;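 note: choline stimulus applied at its EC90 after an EC20 pre-addition; B-score computed on integrated fluorescence ratio after choline addition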
Of the large screens only hits and unclear results are named; the others gave an inactive call.

CCCCCC(=O)NNC(=S)NC(C)=O	none
COc1ccc(NC(=O)c2cccs2)cc1C(=O)N1CCN(c2ccccc2)CC1	none
COCCn1c(SCC(=O)N2CCCc3ccccc32)nc2c(c1=O)SC(C)C2 (stereo not drawn)	none
N/C(=N\OC(=O)c1ccccc1[N+](=O)[O-])c1ccccn1	none
CCOC(=O)C1CCCN(c2c(NCCC(C)C)c(=O)c2=O)C1 (stereo not drawn)	none
Oc1ccccc1-c1cc(C(F)(F)F)[nH]n1	none (no result: HDAC3 inhib, ANO1 block, CHT allo act, TMEM16A act, CHT inh)
Cc1ccc(S(=O)(=O)Oc2ccc(N3C(=O)C4C5CCC(C5)C4C3=O)cc2)cc1 (stereo not drawn)	none
COc1cccc(CN(C)C(=O)c2cc(COc3ccc(-n4cncn4)cc3)on2)c1	ANO1 block 25
COc1ccccc1Nc1nc2c(s1)CCC2	PHOSPHO1 inh 76
CCOC(=O)c1[nH]c2ccccc2c1NC(=O)c1nonc1C	none
COc1ccc(Nc2nc(CC(C)=O)ns2)cc1	TMEM16A act -15.9
CC(C)CN1CCN(CCCc2ccccc2)C(CCO)C1 (stereo not drawn)	none (no result: PHOSPHO1 inh)
O=[N+]([O-])c1ccc(NC(=S)NCc2ccc(F)cc2)cc1	ANO1 block 25, TMEM16A act -5
O=C(COc1ccc2ccc(=O)oc2c1)OCc1ccccc1	none
Cn1c(=O)c(/C=C/c2ccccc2)nc2ccccc21	none
O=C(CCCCCn1c(=S)[nH]c2ccc(N3CCOCC3)cc2c1=O)NCc1ccc(Cl)cc1	none (no result: HDAC3 inhib)
C[C@@]12CCC=C[C@H]1[C@H](c1ccc(F)c(/C=C/c3ccccc3)c1)N(Cc1ccccc1)C2=O	HDAC3 inhib 31
CCOC(=O)C1=C(Cc2ccc(OC)cc2)C(=O)c2ccccc2C1=O	PHOSPHO1 inh 71.2 (no result: HDAC3 inhib, ANO1 block, CHT allo act, CHT inh)
O=C(CCC1CCCN(c2ncccn2)C1)N1CCN(c2ccccn2)CC1 (stereo not drawn)	none
Cc1cccnc1Nc1ncnc(N)c1[N+](=O)[O-]	PHOSPHO1 inh 61
O=[N+]([O-])c1ccc(NC(=S)NCCc2ccccc2)cc1	ANO1 block 100 (no result: HDAC3 inhib)
CC1(C)CC2CC(C)(CN2S(=O)(=O)c2ccc(C(=O)Nc3cc(S(=O)(=O)N4CCOCC4)ccc3Cl)cc2)C1 (stereo not drawn)	TMEM16A act -12
NC(=S)N/N=C/c1ccc(-c2ccc(Cl)c(Cl)c2)o1	PHOSPHO1 inh 81
O=C(CN1CCC(NC(=O)c2ccccc2F)CC1)NCc1ccc(F)cc1	none
COC(=O)COc1ccc(S(=O)(=O)NCCC2=CCCCC2)cc1	none
Cc1ccc(NC(=S)NNC(=S)NCc2ccccc2)cc1	PHOSPHO1 inh 75
O=C(O)c1cc(S(=O)(=O)Nc2ccc3oc(=O)sc3c2)ccc1O	PHOSPHO1 inh 63 (no result: TMEM16A act)
Cc1nc2c(sc(=S)n2Cc2ccco2)c(=O)n1CC(=O)Nc1ccccc1Cl	none
COc1cc(CCC(=O)NCc2ccc(Cl)cc2)cc(OC)c1OC	none
CCOC(=O)C1CCCN(S(=O)(=O)c2cc(C(=O)OC)n(C)c2)C1 (stereo not drawn)	none
Cc1cc(NC(=O)CCC(=O)N(Cc2ccccc2)C(C(=O)NC2CCCC2)c2ccco2)no1 (stereo not drawn)	none
NC(=O)c1cc(S(=O)(=O)N2CCCC2)ccc1OCCOc1ccccc1F	none (no result: HDAC3 inhib, ANO1 block, CHT allo act, PHOSPHO1 inh, CHT inh)
Cc1cc(C)n2nc(C(=O)Nc3ccc4c(c3)OCCO4)nc2n1	none (no result: ANO1 block, CHT allo act, PHOSPHO1 inh, CHT inh)
O=C(COc1ccccc1)Nc1ccccc1F	none
Nc1cc(OC(=O)c2ccco2)nn1S(=O)(=O)c1ccc(F)cc1	HDAC3 inhib 85
O=C(CSc1nncn1-c1ccccc1)Nc1ccc(N2CCOCC2)cc1	PHOSPHO1 inh 87
COc1ccc2c(c1)cc(C(=O)N[C@@H](Cc1ccccc1)C(=O)O)n2C	none
CCCNC(=O)c1ccccc1NC(=O)c1ccccc1N(C)S(=O)(=O)c1ccccc1	none
O=C(Cc1ccc(Cl)cc1)Nc1ccccc1C(=O)Nc1ccc(C(=O)O)cc1	none
CCN(CC)c1ccc(NC(=O)Cn2cc3c(n2)CCC(C)C3)c(C)c1 (stereo not drawn)	PHOSPHO1 inh 83
Cc1ccc(C(=O)ONc2ccc(N=NC(=O)c3ccccc3O)cc2)cc1	PHOSPHO1 inh 68.8
Cc1ccc(NC(=O)CSc2nccn2Cc2ccccc2)cc1C	PHOSPHO1 inh 86
Cc1nc(N)sc1-c1csc(Nc2ccccn2)n1	PHOSPHO1 inh 70.2 (no result: HDAC3 inhib, ANO1 block, CHT allo act, CHT inh)
O=C(Nc1ccccc1)c1csc(-c2ccccc2)n1	none
C/C(=N\Nc1ccc([N+](=O)[O-])cc1)c1ccc(C#N)cc1	none (no result: HDAC3 inhib)
CN(C)c1ccc(-c2noc(C3CCN(C(=O)Nc4ccc(Cl)cc4)CC3)n2)cc1	TMEM16A act -4.6
Cc1nc2c(sc3nc(N4CCOCC4)c4c(c32)CC(C)(C)OC4)c(-c2ccccc2)c1C(=O)O	none (no result: HDAC3 inhib)
O=c1c2ccccc2c2ccccc2c(=O)n1CC1CCCO1 (stereo not drawn)	none
COc1ccc(C(=O)Nc2cccc(C(=O)N3CCCCC3)c2)cc1	PHOSPHO1 inh 66
CS(=O)c1nc(-c2ccc(Br)cc2)cc(-c2ccccc2)c1C#N (stereo not drawn)	ANO1 block 100
CCOc1ccc(NC(=O)C2CC(C)=C(C)CC2C(=O)O)cc1 (stereo not drawn)	none
O=c1[nH]c(-[n+]2ccc3ccccc3c2)c(/C=N/N=C(\[O-])c2ccccc2)s1	TMEM16A act -11.5
CCc1ccc(NC(=S)N2CCCCCCC2)cc1	PHOSPHO1 inh 68
CCOc1ccc(NCc2nnc(SCc3ccc(Cl)cc3)n2-c2ccccc2)cc1	none
CCC(=O)NC(=S)NNC(=O)c1ccccc1[N+](=O)[O-]	PHOSPHO1 inh 65
FC(F)(F)c1cccc(NC(=S)Nc2ccc(Cl)cc2Cl)c1	ANO1 block 100
CCOc1cc(/C=C(\C#N)C(=O)Nc2cccc(C(=O)O)c2)ccc1OCc1ccccc1Cl	ANO1 block 100
CN(C)/C=C/C(=O)c1ccc2noc(-c3ccccc3)c2c1	none
CCCCC(CC)C(=O)Oc1ccc(O)c(C(C)(C)C)c1 (stereo not drawn)	ANO1 block 25
